Source: PubChem BioAssay (several laboratories)
MazF activator = increases E. coli MazEF RNase cleavage of RNA; P0AE70; AID 504720; hit rate 0.32% among 350,000; FAM/BHQ RNA-DNA oligo cleavage fluorescence, 5 h; activation, % at 20 µM; in the data active = activation above about 50%
Target sequence (P0AE70 whole entry, looked up): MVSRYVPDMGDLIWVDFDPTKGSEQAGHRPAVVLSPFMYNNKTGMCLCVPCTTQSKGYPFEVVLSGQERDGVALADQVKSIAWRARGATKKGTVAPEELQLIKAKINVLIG
Bead autofluor = compound fluorescence in toxin protease inhibitor counterscreen | compound autofluorescence counterscreen, microsphere flow cytometry; active compounds read high | fluorescence intensity (no concentration beside the values) | hit rate 3.1% among 360,000 | AID 624483; in the data active = fluorescence intensity above about 16000; inconclusive = no clear call, values can overlap the other calls
BoNT F protease = blocks Botulinum neurotoxin F light chain protease; Multiplex microsphere protease cleavage assay, flow cytometry; inhibition, % at 10 µM; hit rate 0.22% among 360,000; in the data active = inhibition above about 35%, passing the limit was not always enough; inconclusive = no clear call, values can overlap the other calls; note: plate controls were buffer without enzyme for full effect and enzyme alone for no effect
Anthrax LF prot = blocks Bacillus anthracis lethal factor protease | P15917 | multiplex microsphere protease cleavage assay, LF | inhibition, % at 10 µM | hit rate 0.12% among 360,000 | AID 588501; note: plate controls were buffer without enzyme for full effect and enzyme alone for no effect
BoNT A protease = blocks Botulinum neurotoxin A light chain protease. hit rate 0.17% among 360,000. inhibition, % at 10 µM. multiplex microsphere protease substrate cleavage, flow cytometry; note: plate controls were buffer without enzyme for full effect and enzyme alone for no effect
SSB-PriA inh = K. pneumoniae PriA-SSBct interaction inhibition. AlphaScreen SSBct-PriA binding, biotinylated peptide. inhibition, % at 33 µM. hit rate 0.6% among 430,000. AID 1272365; in the data active = inhibition mostly above about 37%, no sharp cut-off; inactive = mostly below about 20%;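 note: plate controls were negative control peptide for no effect and reference peptide for full effect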
An asterisk follows results filed as active; ? = inconclusive; nt = no result shown. Shown are actives, neighbours in structure and some others; about 3.3% of the full set was active somewhere. Cut-off read from the data, not from the text of the source, unless noted: active = inhibition above about 30%; inconclusive = no clear call, values can overlap the other calls; inactive = below that.

SMILES	MazF activator	Bead autofluor	BoNT F protease	Anthrax LF prot	BoNT A protease	SSB-PriA inh
Cc1ccc(S(=O)(=O)NCC2CC(=O)N(Cc3ccc(F)cc3)C2)cc1 (configuration not stated)	nt	nt	nt	nt	nt	-2
COc1ccc(NC(=O)C(=O)NCC(c2ccc3c(c2)CCCN3C)N2CCCC2)cc1Cl (configuration not stated)	nt	nt	nt	nt	nt	10
CCCNC(=O)Nc1ccc2c(c1)N(C)C(=O)c1ccccc1S2	7	16271*	-3	-2	1	-1
NCCCc1nc(Cc2ccc(Cl)cc2)no1	nt	nt	nt	nt	nt	0
COc1ccc(C(=O)Nc2ncc(S(=O)(=O)c3ccc([N+](=O)[O-])cc3)s2)cc1	nt	nt	nt	nt	nt	-10
NC(=O)CSc1nnc(-c2cc(-c3cccs3)nc3ccccc23)o1	59*	2478	1	0	0	-20
O=C1CC(N2CCN(Cc3ccccc3)CC2)C(=O)N1c1ccc2c(c1)OCCO2 (configuration not stated)	-3	4286	-6	-3	0	-11
COc1ccc2[nH]c(=O)c(CN(CCO)C(=O)c3cccs3)cc2c1	-7	22556*	2	0	1	-8
Cn1nc(N2CCC[C@H](C(=O)Nc3ncnc4nc[nH]c34)C2)ccc1=O	nt	nt	nt	nt	nt	-15
O=C(CCN1C(=O)c2ccccc2C1=O)Nc1sc2c(c1C(=O)NCc1ccco1)CCCC2	3	23594*	-6	-10	?	-3
Cc1cccc2sc(N(Cc3ccccn3)C(=O)C3CC(=O)N(c4ccccc4)C3)nc12 (configuration not stated)	nt	nt	nt	nt	nt	8
CC(C)OC(=O)c1ccc(Cn2nnc3ccccc3c2=O)cc1	-2	20849*	7	0	4	-25
O=[N+]([O-])c1cc(Cl)ccc1Nc1ccc(O)cc1	nt	nt	nt	nt	nt	103*
CCCCCC1CC(CC(=O)O)C(=O)O1 (configuration not stated)	4	3926	-4	-3	-1	-20
O=C(NCCC(O)c1ccc2c(c1)OCO2)c1ccccn1 (configuration not stated)	nt	nt	nt	nt	nt	6
COc1cccc(-n2nnc3c(=O)n(Cc4ccc(Cl)cc4)cnc32)c1	-9	21157*	-1	0	-1	-3
CCN(CC)C(=O)COn1c(SCC(=O)N(CC)CC)nc2ccccc2c1=O	-8	19592*	1	-1	2	-17
O=C(Nc1ccc2c(c1)C(=O)NCCO2)c1ccco1	nt	nt	nt	nt	nt	-18
COc1ccc(C2OC(=O)CC2C(=O)NC2CCCCCC2)cc1OC (configuration not stated)	-16	22084*	-7	-2	-6	-3
CN1CCN(c2ccc(C(=O)c3ccc(Br)cc3)cc2[N+](=O)[O-])CC1	-4	2239	6	-2	-1	43*
O=C(CN1C(=O)COc2ccccc21)N(Cc1cccnc1)Cc1cccc(F)c1	-7	16903*	-4	0	?	-6
Cc1ccc(O)c(C2=NCCNC(C(F)(F)F)=C2)c1	6	21465*	-7	-3	?	-8
Cc1cc(NC(=O)C2CCN(c3cc(-n4ccc5ccccc54)ncn3)CC2)sn1	nt	nt	nt	nt	nt	1
Cc1cc(C)nc(OC(=O)c2c(Cl)cc(Cl)cc2Cl)n1	5	4319	0	-8	-1	-9
COc1ccc(CN=CC2=C(O)CC(C)(C)CC2=O)cc1	6	24658*	-4	-2	-2	-16
SMILES	MazF activator	Bead autofluor	BoNT F protease	Anthrax LF prot	BoNT A protease	SSB-PriA inh
O=C1CC(=O)C(n2cncn2)C(c2cccc(Cl)c2)C1 (configuration not stated)	-10	21751*	8	-1	4	-17
COC(=O)c1ccc(CN2C(=O)c3ccccc3C2=O)cc1	-3	3930	-42	-5	1	-1
COc1cccc(/C=N/NC(=O)CC2C(=O)NN=C2C)c1O (configuration not stated)	-4	20430*	-1	-3	1	nt
Cc1ccc2nc(N3CCN(C(=O)c4ccc(N(C)C)cc4)CC3)sc2c1	nt	nt	nt	nt	nt	-14
O=C(CSc1nc(=O)n(Cc2ccccn2)c2c1CCC2)NC1CCCCC1	nt	nt	nt	nt	nt	-21
O=C(Nc1ccc2c(c1)C(=O)c1ccccc1C2=O)c1ccc2ncsc2c1	nt	nt	nt	nt	nt	9
CC(CN1CCOCC1)OC(=O)c1ccccc1 (configuration not stated)	-8	3519	?	-4	?	3
Oc1cccc(C=NNc2ccccn2)c1	8	3728	-11	-1	0	3
O=[N+]([O-])c1cccc(C(=Nc2cccc(Cl)c2)NO)c1	4	8778	7	-2	1	-18
COc1ccc2c(c1)CC1(CN2C)C(=O)NC(=O)N(c2ccc(F)cc2)C1=O (configuration not stated)	-10	22766*	0	-1	0	8
Cc1ccc(C(=O)NCCn2cc(SC(=N)N)c3ccccc32)cc1	nt	nt	nt	nt	nt	39*
CC1CCCN(c2c([N+](=O)[O-])c(=O)oc3ccccc23)C1 (configuration not stated)	-10	23803*	1	-2	?	-8
CS(=O)(=O)N(CC(=O)Nc1ccccc1C(=O)NCc1ccco1)c1ccc2c(c1)OCCO2	0	23961*	-4	-2	-1	10
CCn1c(SCc2nc3ccccc3c(=O)[nH]2)nnc1-c1cccnc1	3	23337*	1	1	?	-13
CC(C)c1ccc(O)c(NC(=O)c2cccnc2)c1	-6	20393*	-1	-2	-1	5
COc1ccccc1Nc1ncccc1[N+](=O)[O-]	8	3688	?	-2	1	60*
CCCCc1ccc(Nc2nc(C)cc(-n3nc(C)cc3C)n2)cc1	nt	nt	nt	nt	nt	7
Cc1onc(-c2ccccc2Cl)c1C(=O)NCCn1nc(-c2cccs2)n(C2CC2)c1=O	nt	nt	nt	nt	nt	-7
COc1nc(OC)nc(N2CCC(C(=O)NCc3ccco3)CC2)n1	-7	19494*	2	0	2	-9
COc1cc(C(=O)N2CCN(Cc3nc(-c4ccco4)cs3)CC2)cc(OC)c1OC	nt	nt	nt	nt	nt	15
CC(C)CC(NC(=O)C(NC(=O)OC(C)(C)C)C(C)C)C(=O)NC(CCC(=O)OCc1ccccc1)C(N)=O (configuration not stated)	-3	4275	-16	-1	0	-12
O=C(c1ccc2c(=O)n(Cc3ccc4c(c3)OCO4)c(=S)[nH]c2c1)N1CCCCC1	6	22165*	3	-2	3	-14
CC(=O)/C=C1/SC(CC(=O)O)C(=O)N1c1ccccc1 (configuration not stated)	-8	17699*	12	-32	8	-6
Cc1nc2ccccc2n1CCc1nc2c3ccccc3nc(=S)n2[nH]1	3	23484*	-4	0	?	-11
CC(=O)N1CCC2(CC1)CC(=O)c1cc(OCC(=O)N3CCCC3)ccc1O2	-11	3581	1	1	0	-7
O=C(CCCn1c(=S)[nH]c2cc3c(cc2c1=O)OCO3)N1CCN(c2ncccn2)CC1	-6	20894*	4	-2	?	-4
COc1ccccc1NC(=O)NC(N)=O	2	21653*	-3	0	0	-9
